Values joined by “and” are separate entries in the source; they are usually repeats but may differ in a detail not shown here. Equal values may be shown once. Results filed as inconclusive are left out. The source holds several records for some structures; these can differ, active in one and inactive in another. Active and inactive are the calls of the source. Unless noted, calls follow the shape of the dose curve; as a rule, active = well fitted curve in the direction sought with a large enough effect in the repeat runs; inconclusive = weak or mixed curves; inactive = no such curve, though single readings can be large; an effect the other way counts as inactive or inconclusive.

We go through 20 molecules from PubChem BioAssay (Tox21).

Assay [1] has as its target Estrogen receptor (Homo sapiens) (UniProt P03372). In words: qHTS assay to identify small molecule antagonists of the estrogen receptor alpha (ER-alpha) signaling pathway using the BG1 cell line in the presence of 0.1 nM 17-beta-estradiol (AID 1259244). Also: nearly all actives have a fitted effect of over 50% in size. Also: potency is read from the fitted curve at half-maximal effect. Put shortly:
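Luminescence after ONE-Glo (30 min, room temperature) measured ERE-luciferase activity in VM7Luc4E2 cells treated 22 h with compound and 0.1 nM final 17beta-estradiol as stimulator.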

Assay [2] can be described thus: qHTS assay to identify small molecule HDAC inhibitors (AID 1259364). Also: potency is read from the fitted curve at half-maximal effect.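 Also: wild-type HCT-116 cells with endogenous class I/II HDAC activity; nearly all actives have a fitted effect of over 45% in size.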 As to activity change, negative = inhibition: top concentration of the series differs between compounds. The method in brief:
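HCT-116 (wild type), 1,500 cells/well, overnight; compound 2 hr 37C 5% CO2; HDAC-Glo I/II reagent 30 min RT; luminescence readout.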

A short description of assay [3]: qHTS assay to identify small molecule HDAC inhibitors - cell viability counter screen (AID 1259365). Also: nearly all actives have a fitted effect of over 50% in size. Also: potency is read from the fitted curve at half-maximal effect. As to activity change, negative = cytotoxicity: series mostly up to about 92 µM. The method in brief:
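Luminescence from CellTiter-Glo, developed 30min at room temperature, reports viability of wild-type HCT-116 cells treated 2hr with compounds at 37 C and 5% CO2 after overnight plating.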

Assay [4] can be described thus: qHTS assay to identify small molecule agonists of the sonic hedgehog signaling (Shh) pathway - cell viability counter screen (AID 1259366). Also: nearly all actives have a fitted effect of over 50% in size. Also: potency is read from the fitted curve at half-maximal effect. The method in brief: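 Cytotoxicity counter screen run in the same wells as the Shh reporter assay. NIH/3T3 cells carrying a Gli1 response element–driven luciferase were treated with DMSO-dissolved compounds for 24hr, and live-cell protease activity was measured with CellTiter-Fluor.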

Assay [5] can be described thus: qHTS assay to identify small molecule antagonists of the sonic hedgehog signaling (Shh) pathway - cell viability counter screen (AID 1259367). Also: nearly all actives have a fitted effect of over 55% in size. Also: potency is read from the fitted curve at half-maximal effect. Put shortly:
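CellTiter-Fluor signal in conditioned medium-stimulated 3T3 Gli1-Luc cells, 23 hr compound exposure, 37C.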

Assay [6] is described as follows: qHTS assay to identify small molecule agonists of the sonic hedgehog signaling (Shh) pathway (AID 1259368; calls by dose curve;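 also: NIH/3T3-derived 3T3Gli1-Luc cells carrying a stable Gli1-driven firefly luciferase reporter; series mostly up to about 92 µM; nearly all actives have a fitted effect of over 15% in size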). Put shortly:
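Read-out: firefly luciferase luminescence from a Gli1 response element reporter stably integrated in NIH/3T3-derived 3T3Gli1-Luc cells, measured 30 min at room temperature after reagent addition. Compound exposure lasted 24 hr at 37 C, 5% CO2.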

Assay [7] is described as follows: qHTS assay to identify small molecule antagonists of the sonic hedgehog signaling (Shh) pathway (AID 1259369; calls by dose curve; also: nearly all actives have a fitted effect of over 45% in size; also: potency is read from the fitted curve at half-maximal effect). The method in brief:
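Luminescence readout: firefly Luc under Gli1 response element in 3T3Gli1-Luc cells (NIH/3T3 clone). Antagonist mode, stimulation by conditioned medium; compound exposure 24hr at 37 C, 5% CO2.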

Assay [8] has as its target Estrogen receptor beta (Homo sapiens) (UniProt Q92731). As to the kind of experiment: qHTS assay to identify small molecule agonists of the estrogen receptor beta (ER-beta) signaling pathway (AID 1259377; active = well fitted activation curve with a large enough effect in the signal ratio in the repeat runs, not every such curve was filed as active; the % refers to the signal ratio). Put shortly:
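HEK293T ER-beta-UAS-bla; 2% charcoal-stripped FBS; cells pre-incubated 6 hr, compound 16 hr, 37C/5% CO2; LiveBLAzer B/G FRET substrate 2 h RT; fluorescence intensity read.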

Assay [9] can be described thus: qHTS assay to identify small molecule phospholipidosis (PLD) inducers (AID 1259344; active = well fitted curve in the direction sought with a large enough effect; an effect the other way counts as inactive or inconclusive). Put shortly:
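Accumulated phospholipid, stained red by LipidTOX during 24 h compound treatment of HepG2 cells at 37 C, is quantified from images as pit number and intensity, normalised per cell using Hoechst-stained nuclei.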
% is scaled to controls: 0 for no effect and ±100 for the full control effect.

Estrogen receptor beta (Homo sapiens), sequence (Q92731 whole entry, looked up): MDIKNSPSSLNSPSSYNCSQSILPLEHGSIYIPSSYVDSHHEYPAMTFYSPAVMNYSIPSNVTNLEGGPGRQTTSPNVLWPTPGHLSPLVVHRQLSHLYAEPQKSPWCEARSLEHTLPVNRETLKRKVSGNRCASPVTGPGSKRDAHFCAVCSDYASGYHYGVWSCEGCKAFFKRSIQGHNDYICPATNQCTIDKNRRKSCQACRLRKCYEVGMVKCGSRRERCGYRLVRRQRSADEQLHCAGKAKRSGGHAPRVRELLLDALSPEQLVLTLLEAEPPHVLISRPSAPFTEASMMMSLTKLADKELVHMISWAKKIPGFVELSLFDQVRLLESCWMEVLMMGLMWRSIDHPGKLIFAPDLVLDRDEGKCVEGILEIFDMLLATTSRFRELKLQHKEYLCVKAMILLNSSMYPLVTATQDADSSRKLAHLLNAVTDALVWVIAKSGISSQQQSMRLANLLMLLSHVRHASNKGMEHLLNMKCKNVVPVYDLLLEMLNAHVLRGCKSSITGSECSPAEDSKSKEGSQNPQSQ
Estrogen receptor (Homo sapiens), sequence (P03372 whole entry, looked up): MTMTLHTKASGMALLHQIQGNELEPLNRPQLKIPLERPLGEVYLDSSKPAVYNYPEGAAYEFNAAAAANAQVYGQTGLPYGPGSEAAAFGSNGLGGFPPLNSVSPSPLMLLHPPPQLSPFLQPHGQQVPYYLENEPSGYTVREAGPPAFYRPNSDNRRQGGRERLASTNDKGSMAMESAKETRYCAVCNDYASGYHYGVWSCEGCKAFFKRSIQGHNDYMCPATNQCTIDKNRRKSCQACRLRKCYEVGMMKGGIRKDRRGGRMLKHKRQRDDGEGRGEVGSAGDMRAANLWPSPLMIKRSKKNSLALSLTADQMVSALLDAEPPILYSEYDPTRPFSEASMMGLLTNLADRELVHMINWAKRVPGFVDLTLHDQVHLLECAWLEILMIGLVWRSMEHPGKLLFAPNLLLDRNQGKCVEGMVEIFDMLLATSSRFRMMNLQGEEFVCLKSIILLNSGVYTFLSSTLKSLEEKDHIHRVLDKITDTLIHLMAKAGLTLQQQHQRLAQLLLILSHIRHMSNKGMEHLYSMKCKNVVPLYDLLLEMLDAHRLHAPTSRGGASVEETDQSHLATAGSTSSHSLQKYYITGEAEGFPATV

With `C=CC(=O)OCCCCCCOC(=O)C=C`, the Potency entry in assay [1], in assay [2], in assay [3] and in assay [6] was “inactive” each time. The Potency in [4] is 31 µM (active) and 61.1 µM (active); in assay [5], 54.5 µM (active); in assay [7], 19.6 µM (active) and 19.3 µM (active). Besides, in assay [8], the result was inactive.

With `C=C(C)C(=O)O`, the Potency entry in [1], in assay [2], in assay [3], in assay [4], in assay [5] and in assay [6] was “inactive” throughout. For the same molecule, the Potency result in [7] was “inactive”. The molecule was called inactive in assay [8].

For `C=CC(=O)OCCCCCCCC`, the Potency entry in assay [1], in assay [2], in assay [3], in assay [4], in assay [5] and in assay [6] was “inactive” each time. Further, the result in assay [8] was inactive.

Turning to `CCCCCC(=O)O[C@]1(C(C)=O)CC[C@H]2[C@@H]3CCC4=CC(=O)CC[C@]4(C)[C@H]3CC[C@@]21C`, the Potency in [1] is 48.2 µM (active); in [5] it was 68.1 µM (active) and inactive. Also, the Potency result in assay [2], in [3], in assay [4] and in assay [6] was “inactive” in each case. Moreover, the call in assay [8] was inactive.

Regarding `O=S(=O)(O)c1ccc2nc(-c3ccccc3)[nH]c2c1`, the Potency result in assay [9], in [4], in [5], in assay [6] and in assay [7] was “inactive” in each case. The Potency is 732 nM (active) and 668 nM (active) in [2]; 23.2 µM (active) in assay [3].

With `CCCCN(CCO)CCCC`, the Potency result in assay [1], in assay [2], in [3], in assay [4], in assay [5] and in assay [6] was “inactive” each time. Also, in [7], the Potency entry is “inactive”. Further, the call in [8] was inactive.

For the molecule `CC(C)CCOC(=O)c1ccc(N(C)C)cc1`, the Potency result in assay [1], in [3], in [4], in [5], in [6] and in assay [7] was “inactive” throughout. Also, the result in [8] was inactive.

In the case of `NC(N)=NC(=O)Cc1c(Cl)cccc1Cl`, the Potency result in assay [9], in [2], in assay [3], in assay [5], in assay [6] and in [7] was “inactive” throughout.

In the case of `COC(=O)/C=C/c1ccccc1`, the Potency entry in [1], in assay [2], in assay [3], in assay [4], in assay [5] and in assay [6] was “inactive” in each case. For the same molecule, the Potency entry in assay [7] is “inactive and 21.7 µM (active)”. Also, the result in [8] was inactive.

Take `CC(=O)OCCOCCOCCOC(C)=O`: the Potency result in assay [1], in assay [2], in assay [3], in assay [4], in [5] and in assay [6] was “inactive” throughout. Also, in assay [7], the Potency result was “inactive”. In addition, the result in assay [8] was inactive.

As to `NC(Cc1ccc(Cl)cc1)C(=O)O` (stereo unspecified), the Potency entry in assay [9] was “inactive”. Further, the activity change, negative = inhibition in [2] was -0.367% [at 0.349 µM] (inactive); in [7] it was 23.4% [at 0.349 µM] (inactive). Also, in assay [3], the activity change, negative = cytotoxicity is 1.43% [at 0.349 µM] (inactive). For the same molecule, the figures for the viability change, negative = cytotoxic in [4] and in assay [5] were 0.958% [at 0.349 µM] (inactive) and 2.83% [at 0.349 µM] (inactive), respectively. Moreover, the activity change in assay [6] was -0.363% [at 0.349 µM, stronger effect = higher value] (inactive).

For the molecule `O=C1NCC2(CCN(CCc3ccccc3)CC2)O1`, the Potency entry in [1], in assay [2], in assay [3], in assay [4], in assay [5] and in assay [6] was “inactive” in each case. In [7], the Potency result is “inactive”. In addition, in assay [8], the molecule was called inactive.

As for `CC(C(O)c1ccc(O)cc1)N1CCC(Cc2ccccc2)CC1` (stereo unspecified), the Potency result in [1], in [2], in [3], in [4], in [5] and in assay [6] was “inactive” each time. Also, the Potency result in assay [7] is “inactive”. Also, the outcome in assay [8] was inactive.

As for `CC(C)(C)NCC(O)COc1ccccc1OCC1CCCO1` (stereo unspecified), the Potency entry in [1], in assay [2], in [3], in assay [4], in assay [5] and in [6] was “inactive” in each case. For the same molecule, the molecule was called inactive in assay [8].

As for `Cc1cccc(O)c1C`, the Potency entry in assay [1], in assay [2], in assay [3], in assay [4], in assay [5] and in [6] was “inactive” throughout. For the same molecule, the Potency result in assay [7] is “inactive”. Also, the molecule was called inactive in [8].

For `CCC(C)(C)C(=O)O[C@H]1C[C@@H](C)C=C2C=C[C@H](C)[C@H](CC[C@@H]3C[C@@H](O)CC(=O)O3)[C@H]21`, the Potency entry in assay [1], in assay [2], in assay [3], in assay [4], in assay [5] and in [6] was “inactive” throughout. For the same molecule, in assay [8], the molecule was called inactive.

`CN(C)c1ccc(C(=C2C=CC(=[N+](C)C)C=C2)c2ccccc2)cc1`: the Potency entry in [9] and in [6] was “inactive” each time. The Potency in [2] was 24.3 µM (active) and inactive and 13.3 µM (active); in assay [3], 61.1 µM (active) and inactive; in [4], 4.73 µM (active) [middle of 4 runs]; in assay [5], 2.98 µM (active) [middle of 4 runs]; in assay [7], 172 nM (active) and 376 nM (active) and 237 nM (active).

Consider `CC[C@H]1CN2CCc3cc(OC)c(OC)cc3[C@@H]2C[C@@H]1C[C@H]1NCCc2cc(OC)c(OC)cc21`, for which the Potency result in [9], in assay [2], in [3] and in assay [6] was “inactive” each time. Moreover, the Potency in assay [4] was 274 nM (active); in assay [5], 487 nM (active) and 2.37 µM (active); in assay [7], 8.7 nM (active) and 2.7 nM (active).

Turning to `Nc1ccc2cc3ccccc3cc2c1`, the Potency result in [1], in [3] and in [7] was “inactive” throughout.

As to `O=C1OC2(c3ccc(O)cc3Oc3cc(O)ccc32)c2ccccc21`, the Potency result in [1], in [2], in [3], in [6] and in assay [7] was “inactive” in each case.
